Several values for one entry are separate records, joined by “and”; a condition that tells them apart may be missing. Equal values may be shown once. Activity calls are given as the source filed them.

The nature of test [1]: small molecules captured by biotinylated probe aFSTL3 – biochemical, small-molecule microarray, fluorescence 635/667, stem cell growth factor project, primary screen (AID 1064).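 Further: measures binding of the biotinylated anti-FSTL3 antibody to printed compounds.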 As to conditions: higher = more signal.
A short description of test [2]: binders from COS7 lysate, DM2A8 probe, primary screen, torsin A project, cell lysate, small-molecule microarray, fluorescence 635/667 (AID 1065). Particulars: higher = more signal, COS7 lysate expressing mutant human TOR1A.
Test [3] in a line: small molecules captured by biotinylated probe aFGF2 – biochemical, small-molecule microarray, fluorescence 635/667, stem cell growth factor project, primary screen (AID 1067).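 Further: measures binding of biotinylated aFGF2 protein to printed compounds on slides; z-score merges feature fluorescence and signal-to-noise across triplicate slides.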 Particulars: higher = more signal.
Test [4] is described as follows: small molecules captured by biotinylated probe aFGF10 – biochemical, small-molecule microarray, fluorescence 635/667, stem cell growth factor project, primary screen (AID 1071).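 Further: score merges 667 nm spot intensity and signal to noise from triplicate slides.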 As to conditions: higher = more signal.
For test [5], the target named is Neurogenic locus notch homolog protein 2 (Homo sapiens) (UniProt Q04721). In words: small molecules binding Notch2 protein – biochemical, small-molecule microarray, 635 nm fluorescence, stem cell growth factors, primary screen (AID 1073). Particulars: higher = more signal.
Chain of Neurogenic locus notch homolog protein 2 (Homo sapiens) (Q04721 whole entry, looked up, canonical isoform): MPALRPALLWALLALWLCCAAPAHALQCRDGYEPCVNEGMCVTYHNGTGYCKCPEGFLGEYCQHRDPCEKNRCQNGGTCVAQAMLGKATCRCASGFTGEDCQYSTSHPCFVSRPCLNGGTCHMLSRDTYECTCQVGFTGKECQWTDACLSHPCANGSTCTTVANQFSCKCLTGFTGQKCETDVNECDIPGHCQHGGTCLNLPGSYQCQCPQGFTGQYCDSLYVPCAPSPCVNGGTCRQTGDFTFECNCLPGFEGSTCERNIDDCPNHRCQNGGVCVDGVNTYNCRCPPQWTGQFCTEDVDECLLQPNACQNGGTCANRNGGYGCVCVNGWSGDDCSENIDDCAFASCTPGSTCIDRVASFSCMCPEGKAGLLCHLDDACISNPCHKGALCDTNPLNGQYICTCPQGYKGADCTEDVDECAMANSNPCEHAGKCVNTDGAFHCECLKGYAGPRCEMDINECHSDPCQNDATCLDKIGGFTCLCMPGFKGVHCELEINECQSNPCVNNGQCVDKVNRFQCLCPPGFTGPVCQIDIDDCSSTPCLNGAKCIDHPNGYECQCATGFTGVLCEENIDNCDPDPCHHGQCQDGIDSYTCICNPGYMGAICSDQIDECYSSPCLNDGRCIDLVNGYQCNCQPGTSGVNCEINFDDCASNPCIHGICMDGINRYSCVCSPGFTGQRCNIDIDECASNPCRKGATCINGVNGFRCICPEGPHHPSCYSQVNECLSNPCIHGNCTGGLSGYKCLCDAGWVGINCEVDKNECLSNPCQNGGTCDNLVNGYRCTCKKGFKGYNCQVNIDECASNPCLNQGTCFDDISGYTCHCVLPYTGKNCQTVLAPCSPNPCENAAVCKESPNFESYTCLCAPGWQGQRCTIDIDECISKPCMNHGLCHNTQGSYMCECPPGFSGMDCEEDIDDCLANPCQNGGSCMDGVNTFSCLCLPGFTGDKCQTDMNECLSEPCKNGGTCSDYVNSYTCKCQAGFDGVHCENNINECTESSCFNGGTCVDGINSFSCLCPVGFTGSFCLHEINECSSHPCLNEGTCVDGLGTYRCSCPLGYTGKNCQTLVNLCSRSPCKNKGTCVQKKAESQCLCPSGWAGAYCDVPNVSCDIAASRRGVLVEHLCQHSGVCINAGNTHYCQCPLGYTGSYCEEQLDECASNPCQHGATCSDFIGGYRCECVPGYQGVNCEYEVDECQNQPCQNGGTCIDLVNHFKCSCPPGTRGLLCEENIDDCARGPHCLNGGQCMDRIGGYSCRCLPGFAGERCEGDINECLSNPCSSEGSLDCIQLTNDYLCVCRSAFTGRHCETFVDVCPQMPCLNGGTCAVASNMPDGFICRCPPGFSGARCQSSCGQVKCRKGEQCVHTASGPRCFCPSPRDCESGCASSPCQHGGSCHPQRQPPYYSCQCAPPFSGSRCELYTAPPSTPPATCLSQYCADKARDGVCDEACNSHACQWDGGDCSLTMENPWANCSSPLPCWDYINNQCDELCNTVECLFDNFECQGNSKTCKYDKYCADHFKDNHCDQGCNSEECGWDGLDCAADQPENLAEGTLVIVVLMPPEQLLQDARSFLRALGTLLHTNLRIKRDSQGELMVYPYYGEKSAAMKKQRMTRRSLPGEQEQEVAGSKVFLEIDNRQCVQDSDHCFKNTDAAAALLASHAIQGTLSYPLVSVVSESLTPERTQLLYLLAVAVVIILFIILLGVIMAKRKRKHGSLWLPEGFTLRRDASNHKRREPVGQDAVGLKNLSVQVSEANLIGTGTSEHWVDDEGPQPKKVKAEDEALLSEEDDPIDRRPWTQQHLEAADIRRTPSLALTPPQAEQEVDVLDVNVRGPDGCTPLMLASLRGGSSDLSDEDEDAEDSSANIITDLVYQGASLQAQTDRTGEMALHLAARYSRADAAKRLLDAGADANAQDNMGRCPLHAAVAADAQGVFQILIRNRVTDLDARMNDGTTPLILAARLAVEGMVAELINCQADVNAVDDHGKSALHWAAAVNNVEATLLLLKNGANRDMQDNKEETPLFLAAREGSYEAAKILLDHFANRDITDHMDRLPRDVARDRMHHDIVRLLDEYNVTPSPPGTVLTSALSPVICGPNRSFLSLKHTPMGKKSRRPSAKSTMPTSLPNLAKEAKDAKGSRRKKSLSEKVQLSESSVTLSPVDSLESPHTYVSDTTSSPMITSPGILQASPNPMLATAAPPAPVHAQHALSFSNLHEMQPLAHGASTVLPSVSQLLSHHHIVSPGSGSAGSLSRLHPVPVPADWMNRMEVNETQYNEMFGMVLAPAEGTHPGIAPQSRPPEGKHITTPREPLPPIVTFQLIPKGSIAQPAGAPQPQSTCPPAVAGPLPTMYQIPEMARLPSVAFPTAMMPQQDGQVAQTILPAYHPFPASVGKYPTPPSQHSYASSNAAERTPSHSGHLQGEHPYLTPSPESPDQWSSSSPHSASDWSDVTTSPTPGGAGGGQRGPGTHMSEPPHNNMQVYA
The target in test [6] is Pro-neuregulin-1, membrane-bound isoform (Homo sapiens) (UniProt Q02297). The experiment in a line: small molecules binding neuregulin-1 protein – biochemical, small-molecule microarray, fluorescence 635/667, psychiatric disease protein project, primary screen (AID 1075).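 Further: score combines 667 nm spot fluorescence with signal to noise.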 Particulars: NRG1 binding, 635 nm fluorescence, higher = more signal.
The test system of test [7] is Neuregulin-1 EGF-like domain. The experiment in a line: small molecules binding NRG1 EGF domain – biochemical, small-molecule microarray, 635 nm fluorescence, primary screen (AID 1081).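 Further: binding of the protein to compounds printed on small-molecule microarray slides.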 Particulars: higher = more signal.
The nature of test [8]: FRG1 expression reporter modulators in myotubes – cell-based, C2C12 myotubes, firefly/Renilla luciferase, luminescence, FRG1 inhibition for FSHD, primary screen (AID 1084). As to conditions: FRG1 promoter luciferase, higher = more signal, called active from +8 up or from −8 down.
Test [9] can be described thus: small molecules captured by biotinylated probe aFST – biochemical, small-molecule microarray, fluorescence 635/667, stem cell growth factor project, primary screen (AID 1086).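 Further: score merges 667 nm fluorescence with signal-to-noise of each printed compound spot.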 Particulars: higher = more signal.
Test [10] can be described thus: binders of probe aHhip on microarray, primary screen, stem cell growth factor project, biochemical, small-molecule microarray, fluorescence 635/667 (AID 1087).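 Further: score merges spot fluorescence at 667nm with spot signal to noise ratio.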 As to conditions: higher = more signal.
Test [11] relates to PRMT1 (protein arginine N-methyltransferase 1). The experiment in a line: small molecules binding arginine methyltransferase PRMT1 – biochemical, small-molecule microarray, 635 nm fluorescence, primary screen (AID 1088).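 Further: binding of Prmt1 protein to compounds spotted on small-molecule microarray slides.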 Particulars: higher = more signal.
Test [12] can be described thus: growth effects on S. cerevisiae YJM789 – YJM789 clinical isolate, OD600, 24 h, basal, primary screen (AID 1089).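 Further: growth of clinical yeast isolate S. cerevisiae YJM 789 seeded 1000 cells per well; test concentration not given here.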 Particulars: higher = more signal, called active from +8 up or from −8 down.
Test [13] in a line: S. pombe growth modifiers, basal conditions – strain 972, OD600, 24 h, no modulator, primary screen (AID 1090).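 Further: basal condition with compound alone and no growth modifier present; test concentration not given here.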 Particulars: S. pombe 972 growth, higher = more signal, called active from +8 up or from −8 down.
Test [14] can be described thus: budding yeast growth modifiers under rapamycin – strain BY4716, OD600, 96 h, primary screen (AID 1091). Further: test concentration not given here. As to conditions: S. cerevisiae BY4716 + rapamycin, higher = more signal, called active from +8 up or from −8 down.
Test [15] has as its target Torsin-1A-interacting protein 2 (Homo sapiens) (UniProt Q8NFQ8). In words: small molecules binding lysate-expressed LULL1 – cell lysate, human LULL1 lysate, 635/667 nm fluorescence, primary screen (AID 1092).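 Further: probe is lysate of COS7 cells overexpressing human LULL1; score merges per-feature 667 nm fluorescence with signal-to-noise.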 Particulars: small-molecule microarray, hLULL1 lysate binding, 635 nm fluorescence; higher = more signal.
The nature of test [16]: optical density change of DRC41 E. coli – strain DRC41, OD650, 24 h, E. coli filamentation project, primary screen (AID 1093).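 Further: MC1000 strain lacking acrAB efflux and sulA so SOS filamentation is blocked; test concentration not given here.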 As to conditions: E. coli DRC41 growth, higher = more signal, called active from +8 up or from −8 down.
Test [17] can be described thus: probe aLefty2 binding to arrayed compounds – biochemical, biotinylated probe, 635/667 nm fluorescence, primary screen (AID 1094).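 Further: score merges spot fluorescence near 667 nm with spot signal-to-noise ratio.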 As to conditions: small-molecule microarray, higher = more signal.
Test [18] relates to Noggin (protein binding on small-molecule microarray). In words: small molecules binding Noggin protein – biochemical, 635/667 nm fluorescence, primary screen (AID 1095).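 Further: score merges 667 nm feature fluorescence with signal to noise over triplicate slides.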 Particulars: 635 nm fluorescence, higher = more signal.
Test [19] deals with Neurogenic locus notch homolog protein 3 (Homo sapiens) (UniProt Q9UM47). The experiment in a line: small molecules binding NOTCH3 protein – biochemical, 635/667 nm fluorescence, primary screen (AID 1096). As to conditions: small-molecule microarray, 635 nm fluorescence, higher = more signal.
Chain of Neurogenic locus notch homolog protein 3 (Homo sapiens) (Q9UM47 whole entry, looked up): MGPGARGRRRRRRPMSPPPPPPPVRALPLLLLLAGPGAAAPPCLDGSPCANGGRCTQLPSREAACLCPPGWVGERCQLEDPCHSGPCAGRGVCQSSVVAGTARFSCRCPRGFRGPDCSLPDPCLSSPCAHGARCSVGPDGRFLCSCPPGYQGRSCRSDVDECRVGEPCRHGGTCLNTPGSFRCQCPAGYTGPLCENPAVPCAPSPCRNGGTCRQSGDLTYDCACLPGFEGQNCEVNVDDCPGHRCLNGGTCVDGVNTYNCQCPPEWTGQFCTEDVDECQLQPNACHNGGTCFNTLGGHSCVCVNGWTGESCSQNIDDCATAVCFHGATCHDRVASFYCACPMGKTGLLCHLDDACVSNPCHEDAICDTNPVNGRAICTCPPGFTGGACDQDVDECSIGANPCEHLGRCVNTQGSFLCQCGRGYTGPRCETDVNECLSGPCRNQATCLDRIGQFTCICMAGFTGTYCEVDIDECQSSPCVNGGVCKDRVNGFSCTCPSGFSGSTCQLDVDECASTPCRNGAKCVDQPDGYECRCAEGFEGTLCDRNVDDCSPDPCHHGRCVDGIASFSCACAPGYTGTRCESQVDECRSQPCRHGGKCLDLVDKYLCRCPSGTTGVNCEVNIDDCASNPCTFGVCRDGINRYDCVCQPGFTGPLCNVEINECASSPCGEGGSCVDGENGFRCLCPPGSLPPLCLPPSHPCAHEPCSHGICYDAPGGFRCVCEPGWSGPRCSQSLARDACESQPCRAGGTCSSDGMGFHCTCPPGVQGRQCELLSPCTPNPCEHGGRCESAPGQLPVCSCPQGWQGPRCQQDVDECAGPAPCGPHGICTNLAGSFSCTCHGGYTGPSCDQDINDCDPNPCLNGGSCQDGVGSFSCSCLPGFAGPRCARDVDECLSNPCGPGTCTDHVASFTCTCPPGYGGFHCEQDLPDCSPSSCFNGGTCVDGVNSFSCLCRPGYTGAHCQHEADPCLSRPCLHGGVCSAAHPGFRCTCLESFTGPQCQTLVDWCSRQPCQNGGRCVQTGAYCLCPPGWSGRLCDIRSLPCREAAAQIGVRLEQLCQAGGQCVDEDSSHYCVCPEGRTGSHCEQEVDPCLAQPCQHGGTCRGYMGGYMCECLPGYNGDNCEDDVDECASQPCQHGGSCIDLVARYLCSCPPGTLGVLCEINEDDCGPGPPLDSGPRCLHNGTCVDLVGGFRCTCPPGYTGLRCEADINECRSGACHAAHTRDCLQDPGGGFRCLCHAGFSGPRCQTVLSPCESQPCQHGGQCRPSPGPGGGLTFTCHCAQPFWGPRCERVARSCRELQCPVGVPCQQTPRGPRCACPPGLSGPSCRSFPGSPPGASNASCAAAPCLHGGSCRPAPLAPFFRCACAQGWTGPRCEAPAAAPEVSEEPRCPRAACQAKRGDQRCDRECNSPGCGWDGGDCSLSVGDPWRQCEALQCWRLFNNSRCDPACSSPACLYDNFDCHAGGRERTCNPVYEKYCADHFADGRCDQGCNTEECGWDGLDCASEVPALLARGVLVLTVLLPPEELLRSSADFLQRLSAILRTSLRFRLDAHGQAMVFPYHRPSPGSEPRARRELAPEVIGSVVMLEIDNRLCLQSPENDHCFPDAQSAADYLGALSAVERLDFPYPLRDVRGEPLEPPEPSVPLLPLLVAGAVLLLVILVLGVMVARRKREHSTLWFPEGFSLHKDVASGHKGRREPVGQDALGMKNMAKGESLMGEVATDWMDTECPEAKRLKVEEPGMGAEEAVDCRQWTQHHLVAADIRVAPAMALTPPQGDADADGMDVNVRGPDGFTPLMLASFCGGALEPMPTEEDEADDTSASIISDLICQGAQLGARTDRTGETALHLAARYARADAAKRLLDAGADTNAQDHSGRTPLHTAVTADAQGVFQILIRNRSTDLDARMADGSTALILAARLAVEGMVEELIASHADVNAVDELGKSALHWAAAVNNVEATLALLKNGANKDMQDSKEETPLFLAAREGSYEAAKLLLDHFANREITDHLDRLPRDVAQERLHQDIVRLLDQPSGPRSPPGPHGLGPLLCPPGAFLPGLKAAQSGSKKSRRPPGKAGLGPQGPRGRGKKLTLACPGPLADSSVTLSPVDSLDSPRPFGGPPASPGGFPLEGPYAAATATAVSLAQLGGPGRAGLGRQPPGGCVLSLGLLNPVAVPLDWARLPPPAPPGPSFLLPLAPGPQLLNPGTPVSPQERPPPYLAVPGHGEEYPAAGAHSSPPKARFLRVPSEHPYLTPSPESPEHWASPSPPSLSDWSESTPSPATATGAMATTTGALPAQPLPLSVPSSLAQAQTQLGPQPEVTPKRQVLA
A short description of test [20]: probe aEGFR binding to arrayed compounds – biochemical, biotinylated probe, 635/667 nm fluorescence, primary screen (AID 1097).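 Further: probe is a biotinylated anti-EGFR antibody binding compounds printed on slides; score combines fluorescence near 667 nm and signal to noise of each spot.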 As to conditions: small-molecule microarray, higher = more signal.

As to `CC(CO)N1C(=O)[C@@H]2C3C(=O)OCCC=C[C@H]3OC23C=CCN(c2ccc4ccccc4c2)C(=O)[C@@H]13` (stereo not given in full), the composite z-score in test [1] is 0.265 and -1.11; in test [2] it was -1.36 and -0.483; in test [3], -0.0689 and -0.36; in [4], -0.282 and -0.642; in [5], -0.704 and -1.04; in [6], 0.0944 and 1.21. Also, the composite z-score in test [7] was 0.713 and 1.19; in test [9], -0.0414 and 0.226; in [10] it was -0.388 and -0.937; in [11], 0.6 and -0.266; in test [15], 3.39 and 0.763; in test [17] it was -0.116 and -0.192. For the same molecule, the composite z-score in [18] is -0.571 and -0.51; in test [19], 0.259 and 0.0899; in [20], -0.324 and -0.343. In addition, the z-score in test [8] was 0.544 (inactive) and 1.81 (inactive); in [12], 1.09 (inactive) and -1.28 (inactive); in test [13], -0.169 (inactive) and -1.95 (inactive); in [14] it was 0.127 (inactive) and -0.589 (inactive); in test [16], -0.138 (inactive) and -0.757 (inactive).
`C=CCN(CCCCC)C(=O)C(c1cccs1)N(C(=O)/C=C\C(=O)O)c1c(Cl)cccc1CO` (stereo not given): the composite z-score in test [1] is 0.0175 and 0.264; in test [2], -0.764 and -0.654; in test [3], -0.21 and -0.122; in [4] it was -1.57 and -1.12; in [5], -2.35 and -1.74; in [6], 1.12 and -0.954. The composite z-score was 0.683 and 0.526 in [7]; -0.655 and -1.1 in test [9]; -0.128 and -0.323 in [10]; -0.399 and -0.874 in test [11]; 2.54 and 0.687 in test [15]; 0.0503 and -0.151 in test [17]. The composite z-score in test [18] is -2.9 and -1.86; in test [19] it was -0.864 and -1.23; in test [20], -0.348 and -0.216. Also, the z-score in test [8] is -0.383 (inactive) and 0.395 (inactive); in test [12], 0.0767 (inactive) and -0.389 (inactive); in [13], -0.186 (inactive) and -0.149 (inactive); in [14], -0.288 (inactive) and -0.446 (inactive); in test [16] it was -0.422 (inactive) and -0.448 (inactive).
As to `C=CC[C@H](O)c1ccc(OCCO)cc1`, the composite z-score is 0.857 and 0.327 in test [1]; -0.688 and 0.148 in test [2]; -0.153 in test [3]; -1.16 and -0.746 in test [4]; -1 and -1.04 in test [5]; 0.524 and -0.434 in test [6]. Moreover, the composite z-score in test [7] was 0.176 and 0.997; in test [9], -0.396 and -0.905; in test [10] it was -0.261 and -0.296; in test [11], -0.145 and -1.37; in test [15] it was -0.435 and -2.14; in test [17] it was -0.0653 and -0.181. The composite z-score in [18] was -0.292 and 0.249; in test [19], -0.847 and -0.324; in test [20], -0.162 and -0.191. The z-score is 0.831 (inactive) and 2.16 (inactive) in test [8]; -0.192 (inactive) and -0.831 (inactive) in [12]; -0.228 (inactive) and -0.917 (inactive) in test [13]; -0.389 (inactive) and -1.19 (inactive) in test [14]; -0.646 (inactive) and -0.812 (inactive) in test [16].
Turning to `COC(=O)C1=C(C)N(Cc2ccccc2)C2=C3C(=O)N(c4ccccc4)C(=O)[C@@H]3[C@@](O)(C(=O)OC)C(=O)N2[C@@H]1c1ccccc1`, the composite z-score in test [1] was -0.302 and -0.483; in test [2] it was 0.205 and 0.642; in test [3] it was -0.118 and -0.137; in test [4], 0.738 and 0.591; in [5], 0.897 and 1.21; in [6], 0.383 and 0.418. The composite z-score is 1.02 and 0.99 in test [7]; 0.366 and 0.346 in test [9]; -0.166 and -0.375 in test [10]; 0.345 and 1.13 in test [11]; 0.806 and 1.46 in test [15]; -0.0736 and -0.0453 in [17]. For the same molecule, the composite z-score was 0.608 and 0.455 in test [18]; 0.54 and 1.04 in test [19]; -0.0125 and -0.0534 in test [20]. Further, the z-score in test [8] was 0.0445 (inactive) and -1.22 (inactive); in test [12], 0.286 (inactive) and -1.22 (inactive); in test [13] it was -1.52 (inactive) and -2.29 (inactive); in test [14], -1.18 (inactive) and -1.1 (inactive); in test [16] it was 0.117 (inactive) and 1.24 (inactive).
Take `COC(=O)C1=C(C)N(Cc2ccccc2)[C@]23O[C@](C(=O)OC)(C(=O)N2[C@@H]1c1ccccc1)[C@H]1C(=O)N(c2ccccc2)C(=O)[C@H]13`: the composite z-score is -0.387 and -0.343 in test [1]; 0.446 and 0.277 in test [2]; -0.0747 and 0.41 in test [3]; -0.116 and 0.883 in [4]; 1.18 and 0.445 in test [5]; 0.288 and 0.212 in [6]. Besides, the composite z-score in [7] is 1.07 and 1.09; in [9], 0.0931 and 0.64; in [10], 0.192 and -0.0672; in test [11] it was 0.343 and -0.0383; in test [15], 1.14 and 0.69; in [17], -0.0812 and -0.0245. The composite z-score is 0.468 and 0.611 in test [18]; 0.649 and 1.11 in [19]; 0.253 and 0.0534 in test [20]. Further, the z-score was -0.507 (inactive) and -0.154 (inactive) in test [8]; 0.434 (inactive) and 0.397 (inactive) in [12]; -0.261 (inactive) and -0.858 (inactive) in test [13]; -0.558 (inactive) and 0.264 (inactive) in test [14]; 0.102 (inactive) and 0.185 (inactive) in [16].
Regarding `CC(=O)OC[C@H]1O[C@H](C#CC(C)(C)C)C=C[C@@H]1OC(C)=O`, the composite z-score is -0.358 in test [1]; -0.159 in test [2]; -0.126 in test [3]; 0.039 in test [4]; 1.01 in [5]; 1.38 in test [6]. Further, the composite z-score is 1.25 in test [7]; 0.454 in [9]; 0.164 in [10]; 0.975 in [11]; 1.3 in test [15]; -0.177 in test [17]. Also, the composite z-score in test [18] stood at 0.369; in test [19], 0.695; in test [20] it was 0.0168. In addition, the z-score in [8] was -0.259 (inactive); in test [12] it was -0.0789 (inactive); in [13], -1.48 (inactive); in test [14], -0.589 (inactive); in [16], 0.459 (inactive).
As to `CC(C)CCN1CCc2nc(-c3ccccc3)c3c(c2C1)CO[C@@H](C)C3`, the composite z-score is 1.3 in [1]; 0.0532 in test [2]; -0.0996 in test [3]; 0.491 in [4]; 0.698 in test [5]; 0.334 in test [6]. Also, the composite z-score in [7] was 1.17; in [9], 0.57; in test [10] it was 0.208; in [11], 0.837; in test [15] it was 1.8; in [17], -0.0641. Further, the values for the composite z-score in [18], in test [19] and in test [20] were 0.444, 0.922 and -0.0578, respectively. For the same molecule, the z-score in [8] is -0.174 (inactive); in test [12], -0.334 (inactive); in test [13], -0.519 (inactive); in test [14], 0.622 (inactive); in test [16], 0.825 (inactive).
As for `CC(CO)N1C(=O)[C@@H]2C3C(=O)OCCC=C[C@H]3OC23C=CCN(Cc2ccccc2)C(=O)[C@@H]13` (stereo not given in full), the composite z-score in test [1] is 0.144 and 0.708; in test [2], 1.03 and -0.0188; in [3], -0.162 and -0.111; in [4], -0.691 and 0.0659; in test [5], -1.24 and -0.565; in [6] it was -0.852 and 1.22. Also, the composite z-score in [7] is 1.08 and 0.738; in [9] it was -0.41 and -0.455; in test [10], -0.236 and -0.34; in test [11] it was -0.477 and -0.385; in [15], 1.16 and 0.0845; in test [17], -0.0216 and -0.0449. Besides, the composite z-score was -1.05 and -0.529 in test [18]; -0.36 and -0.377 in [19]; -0.196 and -0.221 in test [20]. Moreover, the z-score was 0.587 (inactive) and 0.0791 (inactive) in test [8]; 0.814 (inactive) and -0.448 (inactive) in test [12]; -0.326 (inactive) and -1.08 (inactive) in test [13]; 1.53 (inactive) and -0.42 (inactive) in [14]; 1.3 (inactive) and 1.67 (inactive) in test [16].
